For 35 molecules, Potency results are on record in PubChem BioAssay (NCATS).

Values joined by “and” are separate entries in the source; they are usually repeats but may differ in a detail not shown here. Equal entries are not always repeated. Inconclusive results are not listed. Where a call stands in place of a potency, no number is given. Active and inactive are the calls of the source. Calls come from the whole dose curve; as a rule, active = well fitted inhibition curve with a large enough effect; inconclusive = small, poorly fitted or top-dose-only effect; inactive = no such curve, though single readings can be large or run the other way.
Potency is the fitted concentration of half-maximal effect.

In the assay the target is Cytochrome P450 2C19 (Homo sapiens) (UniProt P33261). In words: qHTS Assay for Inhibitors and Substrates of Cytochrome P450 2C19 (AID 899). Note: nearly all actives have a fitted effect of over 60% in size. Conditions: recombinant CYP2C19, luciferin-H EGE luminescence; series mostly up to 11.4 µM. In a few lines: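 NADPH-dependent conversion of Luciferin-H EGE (10uM, at KM) by 5nM enzyme in 50mM KPO4, 60 min at 37C following 10 min compound preincubation. Stopped with luciferin detection buffer; luminescence read after 20 min.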
Sequence of Cytochrome P450 2C19 (Homo sapiens) (P33261 whole entry, looked up): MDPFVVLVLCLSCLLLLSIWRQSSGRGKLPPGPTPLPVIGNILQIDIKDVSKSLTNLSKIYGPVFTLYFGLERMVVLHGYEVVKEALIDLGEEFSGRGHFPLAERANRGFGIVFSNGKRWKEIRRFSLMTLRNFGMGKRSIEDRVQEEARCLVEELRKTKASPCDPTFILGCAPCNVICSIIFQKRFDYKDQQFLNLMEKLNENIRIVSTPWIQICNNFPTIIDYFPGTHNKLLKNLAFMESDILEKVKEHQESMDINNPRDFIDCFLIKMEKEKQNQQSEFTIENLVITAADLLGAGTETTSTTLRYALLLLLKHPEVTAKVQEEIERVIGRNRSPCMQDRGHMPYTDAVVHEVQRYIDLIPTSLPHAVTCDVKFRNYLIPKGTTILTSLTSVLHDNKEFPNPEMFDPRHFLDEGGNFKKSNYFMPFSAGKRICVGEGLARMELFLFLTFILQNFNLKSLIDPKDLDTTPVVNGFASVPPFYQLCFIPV
On the technique in general: Quantitative high-throughput screening tests each substance at several concentrations.
Take `COC(=O)NC(c1cccc(F)c1)[C@@]1(C(=O)OC)CCCC1=O` (stereo not given in full): the Potency result was “inactive”. The same measure for `CC12C=C(/C=C/c3ccc(F)cc3)C(C)(C1)C(c1ccc(F)cc1)CC2=O` (stereo not given): 2.51 µM (active); for `CCN1C(C)=C(C(=O)OC)C(c2ccccc2)N2C(=O)[C@@]3(C(=O)OC)O[C@@]12C1C(=O)N(c2ccccc2)C(=O)C13` (stereo not given in full): “inactive”; for `CC1(C)OC(C(O)(c2cc(C(F)(F)F)cc(C(F)(F)F)c2)c2cc(C(F)(F)F)cc(C(F)(F)F)c2)C(C(O)(c2cc(C(F)(F)F)cc(C(F)(F)F)c2)c2cc(C(F)(F)F)cc(C(F)(F)F)c2)O1` (stereo not given): “inactive”. The same measure for `Cc1cc(=O)oc2cc(OC3C=CC(C#CC(C)(C)C)OC3CO)ccc12` (stereo not given): “inactive”; for `CC(=O)OCC1OC(c2ccc(C(C)=O)cc2)C=CC1OC(C)=O` (stereo not given): “inactive”.

Regarding `COC(=O)C1C(C)OC(=O)NC1c1ccccc1` (stereo not given), the Potency entry is “inactive”. Turning to `COC(=O)NC(/C=C/c1ccco1)[C@@]1(C(=O)OC)CCCC1=O` (stereo not given in full), the Potency result is “inactive”. The same measure for `CCOC(=O)OCC1OC(c2cc(C)cc(C)c2)C=CC1OC(=O)OCC` (stereo not given): “inactive”; for `C=C(C)C(O)C(CC/C=C(\C)C(=O)OCC)OC` (stereo not given): “inactive”; for `COC(=O)NC(CC(C)=O)c1cccc(C(F)(F)F)c1` (stereo not given): “inactive”. In the case of `CN1CCc2nc(-c3ccccc3)c(-c3ccccc3)cc2C1` it was “inactive”; in that of `O=C1/C(=C/c2ccccc2)Oc2ccccc21`, “inactive”; in that of `CC1CCC(C(=O)O)NC1c1ccc(-c2ccco2)cc1` (stereo not given), “inactive”. Consider `CC1(C)OC(C(O)(c2cccc3c2oc2ccccc23)c2cccc3c2oc2ccccc23)C(C(O)(c2cccc3c2oc2ccccc23)c2cccc3c2oc2ccccc23)O1` (stereo not given), for which the Potency result is “inactive”. The same measure for `Cc1ccc(OC2C(O)COC2/C=C/C#Cc2ccc(C(C)(C)C)cc2)cc1` (stereo not given): “inactive”; for `O=C1C=CC2(OCCCO2)C(Br)=C1`: “inactive”; for `CC1CCC2C(=O)N3C(CCC(C)[C@@H]3c3ccc(-c4ccco4)cc3)C(=O)N2C1c1cccc(N2CCCC2=O)c1` (stereo not given in full): “inactive”. In the case of `Cc1ccc(C#CC2C=CC(Oc3ccc4c(c3)OCO4)C(CO)O2)c(C)c1` (stereo not given) it was “inactive”; in that of `COC(=O)C/C=C1\c2ccccc2C(OC)C1C` (stereo not given), “inactive”.

In the case of `CC1(C)Oc2cc3c(cc2O1)OC(C)(C)O3`, the Potency result is “inactive”. In the case of `COC(=O)NC(c1ccco1)[C@@]1(C(=O)OC)CCCC1=O` (stereo not given in full) it was “inactive”. As to `CC(=O)OCC1OC(C#CC(C)(C)C)C=CC1OC(C)=O` (stereo not given), the Potency result was “inactive”.

`C=COCC1CN2C(CCC(C)C2c2ccc(Br)cc2)C(=O)O1` (stereo not given): the Potency was 316 nM (active) and 79.4 nM (active). Take `CC(=O)OCC1OC(C#CC2=CCCCC2)C=CC1OC(C)=O` (stereo not given): the Potency entry was “inactive”.

For the molecule `COC1C(O)COC1/C=C/c1ccccc1` (stereo not given), the Potency entry is “inactive”. The same measure for `COc1cc(C2c3[nH]c4ccccc4c3CC3C(=O)N4C(Cc5c([nH]c6ccccc56)C4c4cc(OC)c(OC)c(OC)c4)C(=O)N32)cc(OC)c1OC` (stereo not given): “inactive”; for `COc1cc(C2NC(C(=O)O)Cc3c2[nH]c2ccccc32)cc(OC)c1OC` (stereo not given): “inactive”; for `COC(=O)NC(CC(C)=O)c1ccco1` (stereo not given): “inactive”. With `COC(=O)NC(CC(C)=O)c1ccccc1` (stereo not given), the Potency result is “inactive”. For `COc1cccc(C2NC(C(=O)O)CCC2C)c1` (stereo not given), the Potency entry was “inactive”. Take `COCC#Cc1ccc(C2NC(C(=O)O)CCC2C)cc1` (stereo not given): the Potency entry is “inactive”. The same measure for `O=Cc1ccc(OC2C=CC(c3ccccc3)OC2CO)cc1` (stereo not given): “inactive”; for `CC(O)CCCCCCC/C=C/C=C/C(N)=O` (stereo not given): “inactive”; for `CCOC(=O)[C@]1(C(NC(=O)OC)c2cccc(C)c2)CCCC1=O` (stereo not given in full): “inactive”.
